Most compounds without a hit are left out; they make up all but 3.6% or so of the library.
PMP22 txn = modulates PMP22 transcription in S16 Schwann cells; 43,000 compounds, 2% hits; Potency, µM (titrated, usually from 57.5 µM), most hits filed as inhibitors; S16 Pmp22-F2sN Schwann cells, FLuc/NLuc coincidence luminescence, 24 h; active = clear falling dose curves in both reporters; inconclusive = both reporters move, but less clearly or upward; inactive = either reporter flat; the % is the NLuc reporter signal
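S16 Schwann cells carrying FLuc/NLuc coincidence reporter in the Pmp22 3' UTR treated with compound 24 h at 37C; FLuc then NLuc luminescence read sequentially by dual-luciferase reagents.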
S16 F2sN tox = S16 Schwann cell cytotoxicity; AID 1508642; Potency, µM (top dose mostly 57.5 µM), actives largely listed as cytotoxic; S16 Pmp22-F2sN Schwann cells viability, CellTiter-Glo, 24 h; 43,000 compounds, 0.48% hits; note: nearly all actives have a fitted effect of over 65% in size
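S16 Pmp22-F2sN Schwann cells (500-1,000/well) in phenol-red-free DMEM with 10% FBS received 23 nL compound by pin tool for 24 h at 37 °C. Viability was then read as CellTiter-Glo luminescence after 15 min at room temperature.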
OvCa metastasis = inhibitors of ovarian cancer cell adhesion and invasion in omental model; SKOV3ip1-GFP adhesion/invasion on 3D omental model, fluorescence; Potency, µM (top dose mostly 45.8 µM), most hits filed as inhibitors; 46,000 compounds, 0.1% hits; note: nearly all actives have a fitted effect of over 65% in size
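Primary human omental fibroblast/mesothelial 3D culture pre-formed 48 h. SKOV3ip1-GFP cells added with compounds (0.36-46 umol/L), incubated 2 h RT/16 h 37 C, fixed; GFP cells quantified at 488/509 nm.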
HTT promoter inh = inhibits huntingtin promoter activity; HEK293 HTT promoter firefly luciferase reporter, 24 h; 48,000 compounds, 0.93% hits; Potency, µM (titrated, usually from 57.5 µM), actives largely listed as inhibitors; AID 1508623; note: nearly all actives have a fitted effect of over 50% in size
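Quantitative HTS used concentration series of up to 57.5 uM final on HEK293 luciferase reporter cells, 24 h at 37 degrees C. Readout was Dual-Glo firefly luminescence.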
HTT-AS promoter = activators of huntingtin-antisense promoter activity; Potency, µM (series often up to 57.5 µM), hits mostly activators; AID 1508624; 48,000 compounds, 0.24% hits; HEK293 HTT-AS promoter firefly luciferase reporter, 24 h; response scale: percent change from vehicle, -100% = no light; note: nearly all actives have a fitted effect of over 55% in size
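HEK293 Fluc reporter, 2,500 cells/well, 24 h pre-culture; cpds up to 57.5 uM final, 24 h 37 degrees C; Dual-Glo, 10 min RT; normalized vehicle = 0%, zero RLU = -100%.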
mTORC1 inh = reduces mTORC1 signaling in Tsc2 and p53 null MEF cells | Tsc2-/- p53-/- MEF, phospho-rpS6 immunofluorescence/PI, 24 h | Potency, µM (doses to about 38.3 µM), most hits filed as inhibitors | 44,000 compounds, 0.78% hits | AID 493208; note: nearly all actives have a fitted effect of over 50% in size
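Readout is phospho-S6 Alexa 488 signal normalized to PI per well, reported as % active cells with thresholds set from rapamycin (7.5 nM) and DMSO controls. Cells: Tsc2-/-, p53-/- MEFs, 24 hrs compound at 37 C; PI cell number serves as viability.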
NLuc sat counter = counter-screen for PMP22 expression modulators: NanoLuc inhibition, saturating substrate | shares compounds with PMP22 txn | Secreted NLuc enzyme (filtered S16 cell medium), Nano-Glo luminescence | Potency, µM (top dose mostly 57.5 µM), usual class: inhibitors | 690 compounds, 4% hits | AID 1508638
NLuc Km ctr = inhibits NanoLuc under Km conditions, PMP22 counter-screen | 690 compounds, 5% hits | shares compounds with PMP22 txn | Potency, µM (series often up to 57.5 µM), most hits filed as inhibitors | secreted NLuc enzyme, coelenterazine luminescence, Km conditions
FLuc ctr PMP22 = counter-screen for PMP22 expression modulators: firefly luciferase inhibition; shares compounds with PMP22 txn; purified P. pyralis FLuc, luminescence, 10 min; Potency, µM (doses to about 57.5 µM), usual class: inhibitors; 690 tested, under 10 active
Target sequence (P08659 whole entry, looked up): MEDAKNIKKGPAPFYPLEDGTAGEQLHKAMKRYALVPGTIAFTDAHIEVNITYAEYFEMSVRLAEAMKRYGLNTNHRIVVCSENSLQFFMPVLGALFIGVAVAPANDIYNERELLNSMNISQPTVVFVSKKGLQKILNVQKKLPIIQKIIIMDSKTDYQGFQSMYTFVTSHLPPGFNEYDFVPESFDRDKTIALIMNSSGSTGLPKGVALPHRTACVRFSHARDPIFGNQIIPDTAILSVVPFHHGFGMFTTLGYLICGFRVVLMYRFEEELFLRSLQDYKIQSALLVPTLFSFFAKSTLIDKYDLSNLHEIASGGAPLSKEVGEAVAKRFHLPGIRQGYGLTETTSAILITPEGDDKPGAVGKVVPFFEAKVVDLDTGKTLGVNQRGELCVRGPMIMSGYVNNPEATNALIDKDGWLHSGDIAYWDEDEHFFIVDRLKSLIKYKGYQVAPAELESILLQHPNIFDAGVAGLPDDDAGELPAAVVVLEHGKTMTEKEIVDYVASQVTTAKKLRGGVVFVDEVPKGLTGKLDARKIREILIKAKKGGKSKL
S16 F2sN tox cnf = S16 Schwann cell cytotoxicity, confirmatory. AID 1508641. 690 compounds, 7% hits. shares compounds with PMP22 txn. S16 Schwann cells viability, CellTiter-Glo ATP luminescence, 24 h. Potency, µM (titrated, usually from 57.5 µM), actives largely listed as cytotoxic
PMP22 txn cnf = confirmation of modulators of PMP22 gene transcription in S16 cells; S16 Schwann cells Pmp22-F2sN, dual luciferase, 24 h; Potency, µM (series often up to 57.5 µM), usual class: inhibitors; AID 1508646; 690 compounds, 22% hits; shares compounds with PMP22 txn; active = clear falling dose curves in both reporters; inconclusive = both reporters move, but less clearly or upward; inactive = either reporter flat; the % is the FLuc reporter signal
PMP22 prot conf = rat PMP22 protein level modulation, confirmatory; shares compounds with PMP22 txn; S16 Schwann cells Pmp22-HiBiT, luminescence, 48 h; Potency, µM (highest dose often 27.9 µM), most hits filed as inhibitors; 95 tested, under 10 active; AID 1508647
Each line names hits and unclear results; the compound was inactive in the other large screens (follow-up assays come after a bar, where shown). Unless noted, calls come from the whole dose curve; as a rule, active = well fitted curve in the direction sought with a large enough effect; inconclusive = small, poorly fitted or top-dose-only effect, or another doubt; inactive = no such curve, though single readings can be large; an effect the other way counts as inactive or inconclusive.

C[C@H](NC(=O)c1sccc1OCc1ccc(Cl)cc1)c1ccccc1	HTT promoter inh inconclusive (no result: PMP22 txn, S16 F2sN tox, mTORC1 inh)
CN[C@H]1[C@@H](O)[C@@H]2O[C@@H]3O[C@H](C)CC(=O)[C@]3(O)O[C@@H]2[C@@H](NC)[C@H]1O	HTT promoter inh inconclusive (no result: PMP22 txn, S16 F2sN tox, mTORC1 inh)
Cc1ccc(CS(=O)(=O)c2ncc(Cl)c(C(=O)Nc3nc4ccc(F)cc4s3)n2)cc1	PMP22 txn 5.39µM, S16 F2sN tox inconclusive, HTT promoter inh inconclusive | NLuc sat counter inactive | NLuc Km ctr inconclusive | FLuc ctr PMP22 inactive | S16 F2sN tox cnf inconclusive | PMP22 txn cnf 16.5µM | PMP22 prot conf inconclusive
Cc1ccc(Cn2ccn(CC(=O)Nc3c(C)cc(C)cc3C)c(=O)c2=O)cc1	none
O=[N+]([O-])c1cn2c(n1)OC[C@@H](OCc1ccc(OC(F)(F)F)cc1)C2	none (no result: PMP22 txn, S16 F2sN tox, mTORC1 inh)
COc1ccc2nc(NC(=O)c3nc(S(=O)(=O)Cc4ccc(C)cc4)ncc3Cl)sc2c1	PMP22 txn 7.27µM, S16 F2sN tox 28.2µM, OvCa metastasis inconclusive, mTORC1 inh inconclusive | NLuc sat counter inactive | NLuc Km ctr inactive | FLuc ctr PMP22 inactive | S16 F2sN tox cnf inactive | PMP22 txn cnf inactive
Clc1ccc(-c2noc3ncnc(NC4CCCCC4)c23)cc1	PMP22 txn inconclusive, HTT promoter inh inconclusive | NLuc sat counter inactive | NLuc Km ctr inactive | FLuc ctr PMP22 inactive | S16 F2sN tox cnf inactive | PMP22 txn cnf inconclusive
CCOC(=O)c1cc2c(=O)n3ccccc3nc2n(CC2CCCO2)c1=NC(=O)c1cccc(C(F)(F)F)c1 (configuration not stated)	PMP22 txn 4.9µM | NLuc sat counter inactive | NLuc Km ctr inconclusive | FLuc ctr PMP22 inactive | S16 F2sN tox cnf inactive | PMP22 txn cnf inconclusive
CCOc1ccccc1CNC(=O)c1cccn1-c1nnc(N2CCCCC2)s1	PMP22 txn inconclusive
CC(C=CC=C(C)C=CC1=C(C)CCCC1(C)C)=CC=CC=C(C)C=CC=C(C)C=CC1=C(C)CCCC1(C)C	none (no result: PMP22 txn, S16 F2sN tox, mTORC1 inh)
O=C(CC1(O)C(=O)N(CCc2ccccc2)c2ccc(Br)cc21)c1ccc(F)cc1 (configuration not stated)	PMP22 txn inconclusive, S16 F2sN tox inconclusive, HTT promoter inh inconclusive, mTORC1 inh inconclusive
CCCN(C(=O)c1cc2c(=O)n(CC)c3ccccc3c2s1)c1ccccc1F	PMP22 txn 7.61µM | NLuc sat counter inactive | NLuc Km ctr inconclusive | FLuc ctr PMP22 inactive | S16 F2sN tox cnf inactive | PMP22 txn cnf inconclusive
